Test results taken from PubChem BioAssay (Tox21).
Records with an inconclusive call do not appear. Calls of active or inactive are those of the source. Unless noted, calls follow the shape of the full dose curve.

Tests used:
[1] = Nuclear factor erythroid 2-related factor 2/antioxidant responsive element (Nrf2/ARE) small molecule agonists: qHTS cell viability counter screen in human keratinocytes (AID 1919968; active = well fitted curve in the direction sought with a large enough effect in the repeat runs; an effect the other way counts as inactive or inconclusive; also: nearly all actives have a fitted effect of over 55% in size); details: KeratinoSens HaCaT ARE cells viability, CellTiter-Fluor, 24 h; series mostly up to 92.4 µM
Summary of the method: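 In human HaCaT keratinocytes stably expressing an ARE-driven luciferase, compound exposure lasted 23 h at 37 C under 5% CO2. Viable cells are quantified with a protease-based fluorogenic reagent (CellTiter-Fluor) read 1 h after addition.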

[2] = Nuclear factor erythroid 2-related factor 2/antioxidant responsive element (Nrf2/ARE) small molecule agonists: luciferase reporter gene qHTS assay in human keratinocytes (AID 1919969); details: KeratinoSens HaCaT ARE-luciferase, luminescence, 24 h; series mostly up to 92.4 µM; also: nearly all actives have a fitted effect of over 35% in size
[3] = biological target: Gonadotropin-releasing hormone receptor (Homo sapiens) (UniProt P30968); assay: Human gonadotropin-releasing hormone receptor (GnRHR) small molecule agonists, calcium flux assay in GnRHR-HEK293 cells (AID 1920063); details: calcium flux fluorescence, agonist mode; series mostly up to 57.6 µM; also: nearly all actives have a fitted effect of over 35% in size
Summary of the method: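 Intracellular calcium rise is the read-out: engineered human GnRHR HEK293 cells, dye-loaded, are exposed to DMSO-dissolved compounds and fluorescence at Ex/Em 480/540 is tracked for 3 min.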

[4] = biological target: KiSS-1 receptor (Homo sapiens) (UniProt Q969F8); assay: Human kisspeptin (KISS1R) small molecule agonists, calcium flux assay in KISS1R-HEK293 cells (AID 1920064; active = well fitted curve in the direction sought with a large enough effect in the repeat runs; an effect the other way counts as inactive or inconclusive); details: KISS1R-HEK293, calcium flux fluorescence, agonist; series mostly up to 76.8 µM
Summary of the method: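 Concentration-response testing used 15 concentrations in triplicate on human KISS1R-expressing HEK293 cells. Calcium-dependent fluorescence (Ex/Em 480/540) was followed kinetically for 3 min after compound transfer.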

[5] = G protein-coupled receptor (GPCR) small molecule agonists, calcium flux assay: HEK293 wild type cell line counter screen (AID 1920065); details: HEK293 WT calcium flux, fluorescence, agonist mode; series mostly up to 57.6 µM
Summary of the method: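 Fluorescence intensity signals activation. After overnight (18 h) culture and a 1 h calcium dye load at 37 C, compounds are added by pin tool and the plate read at 480/540 nm for 3 min in 1 s steps.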

[6] = p53 small molecule agonists, cell-based qHTS assay with human liver microsomes (AID 1963577); details: HCT-116 p53RE-bla with human liver microsomes, ratio, 16 h; series mostly up to 66 µM
Summary of the method: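 Cells carrying a p53-responsive bla reporter were rested 5 h (37 C, 5% CO2) before compound transfer. Human liver microsomes plus NADPH, 0.5 mg/mL final apiece, supplied metabolism during the 16 h 37 C exposure.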

[7] = p53 small molecule agonists, cell-based qHTS assay with rat liver microsomes (AID 1963578); details: HCT-116 p53RE-bla, beta-lactamase ratio, 16 h; series mostly up to 66 µM
Summary of the method: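 Fluorescence from a beta-lactamase reporter under a p53 response element was measured after cells had been incubated 16 h at 37 C with test compound and rat liver microsomes plus NADPH (0.5 mg/mL final each).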

[8] = p53 small molecule agonists, cell-based qHTS assay with human liver microsomes: qHTS cell viability counter screen (AID 1963579); details: p53RE-bla HCT-116 viability, ATP luminescence, 16 h, HLM; series mostly up to 66 µM; also: nearly all actives have a fitted effect of over 45% in size
Summary of the method: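 Seed p53RE-bla cells at 4,000 per well; incubate 5 h at 37 C; add compound, human liver microsomes and NADPH; incubate 16 h at 37 C; add CellTiter-Glo; after 30 min at room temperature, read luminescence.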

[9] = p53 small molecule agonists, cell-based qHTS assay with rat liver microsomes: qHTS cell viability counter screen (AID 1963580); details: p53RE-bla HCT-116 + rat microsomes, ATP viability, 16 h; series mostly up to 66 µM; also: nearly all actives have a fitted effect of over 45% in size
Summary of the method: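 After the beta-lactamase ratio was read, CellTiter-Glo was added to the same wells and luminescence measured at 30 min; cells had been treated 16 h at 37 C with compounds, rat liver microsomes and NADPH (0.5 mg/mL final each).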

[10] = p53 small molecule agonists, cell-based qHTS assay: qHTS cell viability counter screen (AID 1963581); details: p53RE-bla HCT-116 viability, ATP luminescence, 16 h; series mostly up to 66 µM; also: nearly all actives have a fitted effect of over 45% in size
Summary of the method: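 Luminescence from CellTiter-Glo, reflecting ATP content, serves as the cytotoxicity measure; it is taken after the 2 h reporter substrate step in HCT-116 p53RE-bla cells dosed for 16 h at 37 C.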

[11] = p53 small molecule agonists, cell-based qHTS assay (AID 1963582; active = well fitted activation curve with a large enough effect in the signal ratio in the repeat runs, not every such curve was filed as active; the % refers to the signal ratio); details: HCT-116 p53RE-bla reporter, beta-lactamase FRET ratio, 16 h; series mostly up to 66 µM
Summary of the method: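 After plating, p53RE-bla cells sat 5 h in the incubator; compounds or DMSO vehicle were pinned in; a 16 h incubation at 37 C followed; FRET substrate was added and, 2 h later at RT, fluorescence was measured.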

[12] = biological target: 5-hydroxytryptamine receptor 2A (Homo sapiens) (UniProt P28223); assay: 5-hydroxytryptamine receptor 2A (HTR2A) small molecule antagonists, cell-based qHTS assay (AID 1963586); details: HTR2A-CHO cells, DOI-induced calcium flux, fluorescence; series mostly up to 61.5 µM; also: nearly all actives have a fitted effect of over 45% in size
Summary of the method: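 CHO cells stably expressing human HTR2A were plated for 18 h at 37 C, then loaded with calcium dye for 1 h. Compounds were preincubated 5 min at room temperature before DOI (4 nM solution) was added. Kinetic fluorescence was read for 3 min.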

[13] = biological target: 5-hydroxytryptamine receptor 2A (Homo sapiens) (UniProt P28223); assay: 5-hydroxytryptamine receptor 2A (HTR2A) small molecule agonists, cell-based qHTS assay (AID 1963587); details: HTR2A-CHO cells, calcium flux fluorescence, agonist mode; series mostly up to 76.8 µM; also: nearly all actives have a fitted effect of over 30% in size
Summary of the method: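 CHO cells stably expressing human HTR2A, plated 18 h, loaded with calcium dye 1 h at 37 C. Agonist mode: compounds added and intracellular calcium fluorescence recorded kinetically for 2 min at 1 sec intervals.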

[14] = biological target: Muscarinic acetylcholine receptor M1 (Homo sapiens) (UniProt P11229); assay: Cholinergic receptor muscarinic 1 (CHRM1) small molecule antagonists, cell-based qHTS assay (AID 1963588); details: CHRM1-CHO antagonist mode, calcium flux fluorescence; series mostly up to 61.5 µM; also: nearly all actives have a fitted effect of over 40% in size
Summary of the method: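 Compounds were tested at 15 concentrations in three independent runs. Dye-loaded CHRM1-CHO cells were exposed 5 min at room temperature before stimulation by acetylcholine added at 50nM. Intracellular calcium was read kinetically on FDSS for 3 min.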

[15] = biological target: Muscarinic acetylcholine receptor M1 (Homo sapiens) (UniProt P11229); assay: Cholinergic receptor muscarinic 1 (CHRM1) small molecule agonists, cell-based qHTS assay (AID 1963589); details: CHRM1-CHO cells, agonist mode, calcium flux fluorescence; series mostly up to 76.8 µM; also: nearly all actives have a fitted effect of over 35% in size
Summary of the method: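 Fluorescent calcium dye reports M1 activation in stably transfected CHO cells. Compounds, 15 concentrations, added after 1 h dye loading at 37 C; kinetic reading at 1 sec intervals.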

[16] = cAMP Responsive Elements (CRE) small molecule agonists, cell-based qHTS assay (AID 1963590); details: CRE-bla HEK293T, beta-lactamase FRET ratio, 3 h; series mostly up to 92.4 µM
Summary of the method: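 Compound exposure lasted 3 h at 37 C/5% CO2 in CRE-bla HEK 293T cells grown in assay medium with 10% dialyzed FBS and 25 mM HEPES. Reporter signal came from LiveBLAzer B/G FRET substrate, 2 h, room temperature.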

[17] = cAMP Responsive Elements (CRE) small molecule antagonists, cell-based qHTS assay (AID 1963591; active = well fitted inhibition curve with a large enough effect in the signal ratio in the repeat runs, not every such curve was filed as active; the % refers to the signal ratio); details: CRE-bla HEK293T, beta-lactamase FRET ratio; series mostly up to 92.4 µM
Summary of the method: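 Stimulation used NKH477 at a final 0.25 uM for 3 h in compound-treated CRE-bla HEK293T cells, seeded 18 h beforehand. Reporter activity was measured with LiveBLAzer B/G FRET substrate after 2 h at room temperature.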

[18] = biological target: Beta-2 adrenergic receptor (Homo sapiens) (UniProt P07550); assay: Adrenergic beta2 receptor (ADRB2) small molecule antagonists, cell-based qHTS assay (AID 1963592); details: CHO-ADRB2 cells, isoproterenol-stimulated cAMP HTRF ratio, 0.5 h; series mostly up to 92.4 µM; also: nearly all actives have a fitted effect of over 50% in size
Summary of the method: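 Assay format: CHO-ADRB2 cells, 18-20hr seeding at 37C/5% CO2, then compound plus 1nM isoproterenol agonist mix for 0.5hr RT. Homogeneous time-resolved fluorescence cAMP detection after 1hr, expressed as 665/615 nm ratio.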

[19] = biological target: Beta-2 adrenergic receptor (Homo sapiens) (UniProt P07550); assay: Adrenergic beta2 receptor (ADRB2) small molecule agonists, cell-based qHTS assay (AID 1963593); details: CHO-ADRB2 cells, cAMP HTRF, 30 min; series mostly up to 92.4 µM;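 also: CHO cells stably overexpressing human ADRB2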
Summary of the method: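 CHO cells stably over-expressing ADRB2 were plated overnight at 37C, then dosed with compounds plus a stimulation mix containing 100uM IBMX and 25uM Ro-20-1724 for 0.5hr at room temperature. cAMP was measured by HTRF competition, 1hr.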

[20] = biological target: D(2) dopamine receptor (Homo sapiens) (UniProt P14416); assay: Dopamine D2 receptor (DRD2) small molecule agonists, cell-based qHTS assay (AID 1963594); details: HEK293-DRD2 cAMP HTRF, agonist mode, 30 min; series mostly up to 92.4 µM; also: nearly all actives have a fitted effect of over 35% in size
Summary of the method: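 HEK293 cells stably expressing human DRD2, pre-treated with PDE inhibitor Ro20-1724 (0.1 mM final) and compound 10 min at room temperature, then stimulated with NKH477 (200nM […]) for 30 min. cAMP read by HTRF (665/620 nm).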

Measured: Potency

Sequence of Muscarinic acetylcholine receptor M1 (Homo sapiens) (P11229 whole entry, looked up): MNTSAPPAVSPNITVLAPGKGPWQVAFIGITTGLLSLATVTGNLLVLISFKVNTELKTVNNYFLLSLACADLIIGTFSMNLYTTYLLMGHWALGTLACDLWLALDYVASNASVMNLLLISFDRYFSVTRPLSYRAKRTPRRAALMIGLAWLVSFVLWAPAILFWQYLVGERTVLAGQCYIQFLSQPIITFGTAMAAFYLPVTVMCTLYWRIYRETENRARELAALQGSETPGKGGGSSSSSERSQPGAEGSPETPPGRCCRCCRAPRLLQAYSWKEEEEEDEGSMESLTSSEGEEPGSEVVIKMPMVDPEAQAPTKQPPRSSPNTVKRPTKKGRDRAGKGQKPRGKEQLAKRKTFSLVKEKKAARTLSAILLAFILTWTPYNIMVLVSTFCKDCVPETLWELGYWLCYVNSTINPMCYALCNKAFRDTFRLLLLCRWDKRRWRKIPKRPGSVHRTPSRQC
Sequence of Beta-2 adrenergic receptor (Homo sapiens) (P07550 whole entry, looked up): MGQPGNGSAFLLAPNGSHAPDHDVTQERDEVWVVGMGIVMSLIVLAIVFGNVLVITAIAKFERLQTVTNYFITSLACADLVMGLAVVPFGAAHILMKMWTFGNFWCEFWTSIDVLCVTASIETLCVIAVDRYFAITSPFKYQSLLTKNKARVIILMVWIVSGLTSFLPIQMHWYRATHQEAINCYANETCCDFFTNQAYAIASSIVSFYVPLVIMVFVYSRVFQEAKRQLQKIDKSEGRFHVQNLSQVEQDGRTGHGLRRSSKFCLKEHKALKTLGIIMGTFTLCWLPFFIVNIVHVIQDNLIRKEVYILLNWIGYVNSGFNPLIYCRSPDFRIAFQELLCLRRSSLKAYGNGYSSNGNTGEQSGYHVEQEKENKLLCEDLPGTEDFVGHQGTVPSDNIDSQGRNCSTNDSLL
Sequence of D(2) dopamine receptor (Homo sapiens) (P14416 whole entry, looked up): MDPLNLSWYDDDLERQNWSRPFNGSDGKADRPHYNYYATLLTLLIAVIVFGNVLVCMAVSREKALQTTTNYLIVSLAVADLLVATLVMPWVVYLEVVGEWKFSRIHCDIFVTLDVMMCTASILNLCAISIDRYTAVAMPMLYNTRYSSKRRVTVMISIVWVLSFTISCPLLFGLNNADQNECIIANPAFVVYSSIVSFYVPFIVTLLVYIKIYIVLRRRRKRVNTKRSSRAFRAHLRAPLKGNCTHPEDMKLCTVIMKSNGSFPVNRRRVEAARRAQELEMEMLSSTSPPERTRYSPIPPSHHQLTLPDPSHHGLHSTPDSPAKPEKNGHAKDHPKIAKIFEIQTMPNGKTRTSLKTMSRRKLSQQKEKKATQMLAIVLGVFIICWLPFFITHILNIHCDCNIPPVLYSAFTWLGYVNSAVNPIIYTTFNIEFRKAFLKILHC
Sequence of 5-hydroxytryptamine receptor 2A (Homo sapiens) (P28223 whole entry, looked up): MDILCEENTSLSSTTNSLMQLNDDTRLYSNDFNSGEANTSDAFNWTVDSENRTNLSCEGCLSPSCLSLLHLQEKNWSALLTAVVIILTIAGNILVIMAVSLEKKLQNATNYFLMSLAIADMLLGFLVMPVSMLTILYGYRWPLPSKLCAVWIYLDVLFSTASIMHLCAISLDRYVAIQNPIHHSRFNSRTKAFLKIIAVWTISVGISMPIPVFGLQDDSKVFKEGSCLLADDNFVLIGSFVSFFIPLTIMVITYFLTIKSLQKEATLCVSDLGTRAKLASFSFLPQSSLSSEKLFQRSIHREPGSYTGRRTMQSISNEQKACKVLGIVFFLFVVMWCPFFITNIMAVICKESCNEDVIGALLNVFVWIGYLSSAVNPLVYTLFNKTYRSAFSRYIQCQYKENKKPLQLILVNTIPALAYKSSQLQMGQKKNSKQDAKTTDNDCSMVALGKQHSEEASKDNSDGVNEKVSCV
Sequence of Gonadotropin-releasing hormone receptor (Homo sapiens) (P30968 whole entry, looked up): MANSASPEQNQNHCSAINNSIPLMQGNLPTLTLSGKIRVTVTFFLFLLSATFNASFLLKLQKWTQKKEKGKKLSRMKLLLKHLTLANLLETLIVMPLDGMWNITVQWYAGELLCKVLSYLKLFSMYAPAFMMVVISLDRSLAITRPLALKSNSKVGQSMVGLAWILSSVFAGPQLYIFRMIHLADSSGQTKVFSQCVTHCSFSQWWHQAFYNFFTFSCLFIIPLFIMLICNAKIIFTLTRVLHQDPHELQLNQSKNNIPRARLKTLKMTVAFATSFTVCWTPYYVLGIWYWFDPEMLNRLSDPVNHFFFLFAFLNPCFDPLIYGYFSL
Sequence of KiSS-1 receptor (Homo sapiens) (Q969F8 whole entry, looked up): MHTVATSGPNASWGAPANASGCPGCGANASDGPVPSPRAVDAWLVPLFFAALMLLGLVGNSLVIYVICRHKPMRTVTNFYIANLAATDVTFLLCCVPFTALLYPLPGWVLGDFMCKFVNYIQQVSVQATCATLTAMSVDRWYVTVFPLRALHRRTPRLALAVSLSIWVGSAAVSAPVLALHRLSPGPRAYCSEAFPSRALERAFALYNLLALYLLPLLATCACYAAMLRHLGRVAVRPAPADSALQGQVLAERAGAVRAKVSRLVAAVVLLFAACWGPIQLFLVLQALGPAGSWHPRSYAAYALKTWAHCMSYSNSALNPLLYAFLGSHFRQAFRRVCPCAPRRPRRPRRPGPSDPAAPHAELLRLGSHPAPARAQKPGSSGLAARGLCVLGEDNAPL

CC(=O)CC(C)(C)C1CCCCC1
inactive: all assays above

O=C(Nc1ccc([N+](=O)[O-])cc1)Nc1ccc([N+](=O)[O-])cc1 (tested in a mixture with another compound)
inactive: all assays above

CC(=O)OCCc1ccccc1
inactive: all assays above

CC(=O)c1cc2ccccc2s1
not listed: [20]
inactive: all other assays above

O=[N+]([O-])c1ccc2c(c1)Cc1ccccc1-2
not listed: [20]
inactive: all other assays above
